Rows were chosen to be rich in hits. Some 19% of all compounds tested hit in one or more screens of this group.
DT40 TDP1 no CPT – qHTS for Inhibitors of human tyrosyl-DNA phosphodiesterase 1 (TDP1): qHTS in cells in absence of CPT | DT40 Tdp1-/- hTDP1 cells, no CPT, ATP luminescence, 48 h | Potency, µM (doses to about 46.2 µM), inactives show top-dose activity change, negative = growth inhibition, actives largely listed as inhibitors | 420,000 compounds, 15% hits | AID 686978, 2013; further: potency means the concentration at half of the fitted maximal effect; nearly all actives have a fitted effect of over 55% in size
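Readout: luminescence from CellTiter-Glo after 30 min in the dark at RT. Cells: DT40 Tdp1-/- with stable hTDP1, 400/well. Exposure: compounds alone, ≥48 hr, 37 °C.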
DT40 TDP1 CPT – DT40-hTDP1 cell growth loss with CPT; 420,000 compounds, 12% hits; AID 686979; chicken DT40 Tdp1-/-;hTDP1 cells + 20 nM CPT, ATP luminescence, 48 h; Potency, µM (series often up to 46.2 µM), without a hit: top-dose activity change, negative = growth inhibition, most hits filed as inhibitors; further: potency means the concentration at half of the fitted maximal effect; nearly all actives have a fitted effect of over 55% in size
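Chicken DT40 Tdp1-/- cells stably complemented with human TDP1 were seeded at 400 cells/well in medium containing 20 nM camptothecin, exposed to pin-transferred compounds, and grown at 37 °C for at least 48 hr. Viability was read as ATP luminescence.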
IL-1B inflam inh – blocks inflammasome-driven IL-1 beta release; THP-1 LPS/ATP IL-1B secretion, AlphaLISA, 16 h; active compounds read low; activity change, % at 57.5 µM; AID 743279; 360,000 compounds, 4.7% hits; in the data active means activity change below about -50%; inconclusive means mostly about -30% to -49%
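THP-1 cells pretreated 1 hr with compounds (up to 57.5 uM final), then stimulated with LPS (250 ng/mL final) plus ATP (1.25 mM final); secreted IL-1B measured by AlphaLISA after 16 hr, decreased signal indicating inhibition.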
HT1080 IDH1KD tx – HT-1080 IDH1 knockdown cell toxicity (counter line). HT-1080 IDH1 knockdown viability, ATP luminescence, 48 h. Potency, µM (doses to about 46.1 µM), for the others: at the top dose activity, negative = toxicity, most hits filed as cytotoxic. 360,000 compounds, 2% hits. AID 686971;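 further: potency means the concentration at half of the fitted maximal effect; 0% = DMSO wells and -100% = cell-free medium wells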
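Luminescent ATP read-out (CellTiter-Glo, 10 min at room temperature) after 48 h compound exposure at 37 °C gave viability of IDH1-knockdown HT-1080 cells. Activity was normalised to DMSO and cell-free wells, then fitted as concentration-response curves.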
ELG1 DNA repair – blocks ELG1-dependent DNA repair in HEK293T cells | HEK293T ELG1-luciferase reporter, luminescence, 16 h; DNA damage induced by 5-fluorouridine | 330,000 compounds, 2.3% hits | Potency, µM (highest dose often 46.1 µM), for the others: at the top dose activity change, negative = inhibition, actives largely listed as inhibitors; further: potency means the concentration at half of the fitted maximal effect; nearly all actives have a fitted effect of over 55% in size
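DMSO vehicle served as the neutral condition. Each well held 2,000 cells given 5-fluorouridine plus compound; after 16 hr at 37 °C/5% CO2, ONE-Glo was added and luciferase measured 30 min later.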
HT1080-NT tox – kills 2HG-producing HT-1080-NT fibrosarcoma cells; HT-1080-NT fibrosarcoma viability, CellTiter-Glo ATP luminescence, 48 h; Potency, µM (doses to about 46.1 µM), for inactives: top-dose activity, negative = less viability, most hits filed as cytotoxic; 360,000 compounds, 1.6% hits;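 further: NT is the 2HG producing partner of a matched IDH1 knockdown line; potency means the concentration at half of the fitted maximal effect; 0% = DMSO-treated cells and -100% = media-only wells without cells; nearly all actives have a fitted effect of over 55% in size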
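HT-1080-NT; 750 cells/well; 5% FBS RPMI; 48 h compound, 37 degrees C; CellTiter-Glo luminescence; curve fitting and curve-class assignment.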
Numbers without * were called inactive; ? = inconclusive; . = no result given; [ ] = another dose, or the depositor's remark. Unless noted, the call rests on the fitted dose curve; in most records, active means well fitted curve in the direction sought with a large enough effect; inconclusive means small, poorly fitted or top-dose-only effect, or another doubt; inactive means no such curve, though single readings can be large; an effect the other way counts as inactive or inconclusive. Unless noted, on the % scale 0 is the no-effect control and ±100 the full control effect.

SMILES	DT40 TDP1 no CPT	DT40 TDP1 CPT	IL-1B inflam inh	HT1080 IDH1KD tx	ELG1 DNA repair	HT1080-NT tox
C[C@@H]1CN([C@@H](C)CO)S(=O)(=O)c2ccc(C#Cc3cccc(F)c3)cc2O[C@@H]1CN(C)CC1CC1	?	?	-29	-15%	.	-13%
COc1ccc(OC)c(S(=O)(=O)N2CCC(C(=O)N3CCc4ccccc4C3)CC2)c1	23µM*	?	-17	-1%	?	-12%
CC(=O)c1ccc(N2CCN(C(=O)c3cn(C)c(=O)c4c3c3ccccc3n4C)CC2)cc1	23µM*	?	.	.	.	.
COc1cccc(C(=O)c2cn(CC(=O)Nc3cccc(Cl)c3C)c3nc(C)ccc3c2=O)c1	-18%	4%	.	.	.	.
COc1ccccc1Cc1c(-c2ccco2)nc2ccc(Br)cn12	21µM*	10µM*	-5	?	.	?
COc1ccccc1C(=O)Nc1nc2ccccc2s1	10µM*	16µM*	-1	21µM*	?	26µM*
O=C(Nc1ccc2nc(SCCOc3ccccc3)sc2c1)c1cccs1	21µM*	?	.	.	.	.
COc1ccc(-c2sc3ccccc3c2-c2ccc(OC)cc2F)cc1	?	3%	22	7%	.	12%
Cc1ccccc1Cn1c(SCc2ccc(C(=O)NCCc3ccccc3)cc2)nc2ccncc21	21µM*	21µM*	.	.	.	.
CCn1c(COc2ccc(Cl)cc2)nnc1SC1CCc2ccccc2C1=O (stereo not drawn)	21µM*	?	17	-11%	?	0%
O=c1cc(-c2cc3ccccc3o2)c2cc(O)ccc2o1	?	-47%	-16	?	?	?
CC(C)(C)Nc1c2ccccc2nc2ccccc12	18µM*	21µM*	-92*	-11%	-1%	-10%
Nc1c(Cl)cc2c(c1Oc1ccccc1)C(=O)c1ccccc1C2=O	-23%	-14%	-71*	1%	?	0%
COc1ccc(C(NC(=O)C2CCN(Cc3cc(OC)cc(OC)c3)CC2)c2ccccn2)cc1 (stereo not drawn)	-29%	2%	-14	19%	.	5%
COc1cccc(/C=C/C(=O)NNC(=O)c2ccncc2)c1OC	-4%	2%	-16	-1%	?	-4%
CC(C)C[C@@H]1NC(=O)[C@H](C(C)C)NC(=O)c2cc([N+](=O)[O-])cc(I)c2NCC[C@@H](C(N)=O)NC1=O	-3%	-12%	-6	7%	8%	14%
CCc1nc2ccc(C(=O)Nc3cccc(NS(C)(=O)=O)c3)cn2c1N(C)C(=O)Cc1ccccc1	3%	-21%	-87*	0%	.	17%
CCC1(c2ccccc2)NC(=O)N(CC(=O)N2CC(=O)Nc3ccccc32)C1=O (stereo not drawn)	?	20%	1	-8%	1%	-6%
C=CCN1CCc2nc(N)sc2CC1	-2%	-23%	-4	9%	20%	15%
COc1ccc(OCCCC(=O)Nc2cccc(C(C)=O)c2)cc1	?	?	8	5%	18µM*	0%
CC(C)c1cc(C(N)=O)c(NC(=O)c2cccc(COc3ccc(Cl)cc3)c2)s1	?	26µM*	?	-22%	?	-12%
COc1ccc(CNC(=O)COC(=O)c2ccc(Br)cc2)cc1	-2%	-18%	-4	1%	13%	-5%
O=C(CN1C(=O)CCc2cc(S(=O)(=O)N3CCOCC3)ccc21)Nc1cccc(Cl)c1	4%	-28%	.	.	.	.
COc1ccc(NC(=O)c2ccc(-c3ccc(-c4noc(C)n4)cc3C)cc2)cc1N1CCN(C)CC1	2.1µM*	2.6µM*	-12	23µM*	?	8.2µM*
Cn1ncc(Cl)c1C(=O)Nc1nc2ccc(Cl)cc2s1	23µM*	16µM*	17	-3%	?	-5%
SMILES	DT40 TDP1 no CPT	DT40 TDP1 CPT	IL-1B inflam inh	HT1080 IDH1KD tx	ELG1 DNA repair	HT1080-NT tox
CSc1nc(N)nc(SCC(=O)Nc2ccc(Cl)cc2)c1C#N	21µM*	?	-78*	?	-3%	?
Cc1ccc(S(=O)(=O)c2cn(CC(=O)Nc3ccccc3)c3cc4c(cc3c2=O)OCO4)cc1	-9%	-1%	.	.	.	.
COc1ccc(NC(=O)c2c(C)oc3ccc(O)c(CN4CCOCC4)c23)cc1	3%	-21%	.	.	.	.
COC(=O)CN(c1ccccc1OC)S(=O)(=O)c1ccccc1	-15%	-4%	13	14%	-2%	0%
Cc1nn(CC(=O)Nc2cc(F)ccc2F)c(=O)c2cccn12	-16%	-3%	.	.	.	.
O=C(Cc1cc2ccccc2o1)NCc1ccc(F)cc1	23µM*	21µM*	17	-11%	-27%	?
O=C(c1ccc(OC2CCN(Cc3ccc(F)cc3)CC2)cc1)N1CCCC1	-22%	-14%	-7	-1%	?	-3%
Clc1cccc(CSc2nnc(-c3c[nH]c4ccccc34)o2)c1	?	?	12	?	0%	?
CCc1nc2c(OCC(=O)C(C)(C)C)cccn2c1N(C)C(=O)Nc1ccccc1OC	-27%	?	12	10%	.	15%
CNc1cncc(-c2cccc(NS(C)(=O)=O)c2)n1	?	?	-21	10%	.	9%
OC(c1ccc(F)cc1)c1ncc(-c2ccc(Oc3ccccc3)cc2)[nH]1 (stereo not drawn)	16µM*	?	-4	?	.	?
CC(C)(C)S(=O)N1Cc2cc(C(=O)N[C@@H]3CCN(Cc4ccccc4)C3)nc(-c3cccc(-c4cc5ccccc5o4)c3)c2[C@@H]1CCO (stereo partly drawn)	23µM*	?	?	?	.	?
Cn1nccc1C(=O)Nc1ccc2c(c1)OCO2	4%	1%	-16	-4%	?	-3%
c1ccc2cc(C3OCC4(CCCC4)CO3)ccc2c1	-32%	?	-8	0%	.	-3%
CCC(C)NC(=O)c1ccc(Cn2c(=O)c3cccn3c3cccnc32)cc1 (stereo not drawn)	?	-10%	.	.	.	.
O=C(Nc1ccccc1SC(=O)c1ccccc1)c1ccccc1	4.6µM*	3.3µM*	20	-12%	.	3%
COc1cc2c(cc1OC)C(COc1ccccc1OC)N(C(=O)c1ccccc1OC)CC2 (stereo not drawn)	18µM*	?	.	.	.	.
